Test results as given in PubChem BioAssay (EPA / NIEHS).
Where “and” joins values, the source holds several entries; their conditions need not be identical. Equal entries are not always repeated. The source holds several records for some structures; these can differ, active in one and inactive in another. Calls of active or inactive are those of the source. Rule for the calls: active = hit-call score of the fitted dose curve at least 0.9, where 1 is the maximum; inactive = score below 0.9.

Tests used:
[1] = BSK_CASM3C_SRB: Viability Assessment in the BioMAP Diversity Plus: CASM3C Assay (AID 2283050); conditions: primary human coronary artery smooth muscle cells
[2] = read-out: Thrombomodulin, THBD (gene 7056); experiment: BSK_CASM3C_Thrombomodulin: BioMAP Diversity Plus: CASM3C Assay for Thrombomodulin Biomarker Activity (AID 2283051); conditions: primary human coronary artery smooth muscle cells; actives raise or lower the signal;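 note: thrombomodulin protein level measured by ELISA 24 h after dosing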
[3] = read-out: Tissue Factor, F3 (gene 2152); experiment: BSK_CASM3C_TissueFactor: BioMAP Diversity Plus: CASM3C Assay for Tissue Factor Biomarker Activity (AID 2283052); conditions: primary human coronary artery smooth muscle cells; actives raise or lower the signal;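 note: cell surface tissue factor protein level read by ELISA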
[4] = read-out: Interferon-gamma inducible Protein 10 (IP10), CXCL10 (gene 3627); experiment: BSK_hDFCGF_IP10: BioMAP Diversity Plus: hDFCGF Assay for Interferon-gamma inducible Protein 10 (IP10) Biomarker Activity (AID 2283053); conditions: primary human foreskin fibroblasts; actives raise or lower the signal
In short: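 IP-10 levels, quantified by ELISA, are taken from human foreskin fibroblast cultures 24 h after chemical treatment, with DMSO serving as negative control and baseline for bidirectional analysis.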

[5] = read-out: Urokinase-type plasminogen activator receptor (uPAR), PLAUR (gene 5329); experiment: BSK_CASM3C_uPAR: BioMAP Diversity Plus: CASM3C Assay for Urokinase-type plasminogen activator receptor (uPAR) Biomarker Activity (AID 2283054); conditions: primary human coronary artery smooth muscle cells; actives raise or lower the signal;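 note: cell-surface uPAR protein level quantified by ELISA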
[6] = read-out: Vascular cell adhesion molecule 1 (VCAM1), VCAM1 (gene 7412); experiment: BSK_CASM3C_VCAM1: BioMAP Diversity Plus: CASM3C Assay for Vascular cell adhesion molecule 1 (VCAM1) Biomarker Activity (AID 2283055); conditions: primary human coronary artery smooth muscle cells; actives raise or lower the signal;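 note: VCAM-1 protein level quantified by ELISA on the cells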
[7] = read-out: Collagen III, COL3A1 (gene 1281); experiment: BSK_hDFCGF_CollagenIII: BioMAP Diversity Plus: hDFCGF Assay for Collagen III Biomarker Activity (AID 2283056); conditions: primary human foreskin fibroblasts; actives raise or lower the signal
In short: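 hDFCGF primary human dermal fibroblasts; 24 h chemical exposure; collagen III by ELISA; bidirectional curve fit vs DMSO baseline (gain or loss of signal).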

[8] = read-out: Epidermal growth factor receptor (EGFR), EGFR (gene 1956); experiment: BSK_hDFCGF_EGFR: BioMAP Diversity Plus: hDFCGF Assay for Epidermal growth factor receptor (EGFR) Biomarker Activity (AID 2283057); conditions: primary human foreskin fibroblasts; actives raise or lower the signal
In short: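 Measured by ELISA: EGFR levels on primary human foreskin fibroblasts 24 h after chemical treatment, analysed relative to DMSO with bidirectional fitting.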

[9] = BSK_hDFCGF_Proliferation: Cell Proliferation Assessment in the BioMAP Diversity Plus: hDFCGF Assay (AID 2283059); conditions: primary human foreskin fibroblasts;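 note: curves fitted for both rise and fall of signal versus DMSO baseline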
In short: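 Sub-confluent human foreskin fibroblast cultures receive test chemical […]. Relative cell number is quantified by sulforhodamine B staining (0.1%, after 10% TCA fixation) at 560 nm, with bidirectional fitting referenced to DMSO.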

[10] = read-out: Macrophage colony-stimulating factor (MCSF), CSF1 (gene 1435); experiment: BSK_hDFCGF_MCSF: BioMAP Diversity Plus: hDFCGF Assay for Macrophage colony-stimulating factor (MCSF) Biomarker Activity (AID 2283060); conditions: primary human foreskin fibroblasts; actives raise or lower the signal
In short: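 ELISA read-out of M-CSF in human dermal foreskin fibroblast cultures, 24 h after chemical dosing; gain or loss of signal fitted bidirectionally relative to DMSO baseline.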

[11] = BSK_hDFCGF_SRB: Viability Assessment in the BioMAP Diversity Plus: hDFCGF Assay (AID 2283061); conditions: primary human foreskin fibroblasts;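 note: cells exposed to compound for 24 h before the read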
In short: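 Primary human foreskin fibroblasts; 24 h post-dose; fixed 10% TCA, stained 0.1% SRB, A560 read; total protein as overt cytotoxicity measure; curves fit bidirectionally vs DMSO control.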

[12] = read-out: TIMP metallopeptidase inhibitor 1 (TIMP1), TIMP1 (gene 7076); experiment: BSK_hDFCGF_TIMP1: BioMAP Diversity Plus: hDFCGF Assay for TIMP metallopeptidase inhibitor 1 (TIMP1) Biomarker Activity (AID 2283062); conditions: primary human foreskin fibroblasts; actives raise or lower the signal
In short: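 ELISA readout of TIMP-1 from human dermal foreskin fibroblast cultures 24 h post-dosing. Curves were fitted in both directions against DMSO baseline, with SRB total-protein staining in parallel cultures as a cytotoxicity check.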

[13] = read-out: Monokine induced gamma interferon (MIG), CXCL9 (gene 4283); experiment: BSK_hDFCGF_MIG: BioMAP Diversity Plus: hDFCGF Assay for Monokine induced gamma interferon (MIG) Biomarker Activity (AID 2283063); conditions: primary human foreskin fibroblasts; actives raise or lower the signal
In short: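 Fibroblasts (human foreskin, primary) dosed, 24 h, MIG by ELISA; fit bidirectional vs DMSO.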

[14] = read-out: Matrix Metallopeptidase 1 (MMP1), MMP1 (gene 4312); experiment: BSK_hDFCGF_MMP1: BioMAP Diversity Plus: hDFCGF Assay for Matrix Metallopeptidase 1 (MMP1) Biomarker Activity (AID 2283064); conditions: primary human foreskin fibroblasts; actives raise or lower the signal
In short: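 Primary human foreskin fibroblasts in the hDFCGF system were dosed with test chemical, and MMP1 was measured by ELISA 24 h later. Values come from bidirectional curve fitting against the DMSO baseline.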

[15] = read-out: Plasminogen activator inhibitor-1 (PAI1), SERPINE1 (gene 5054); experiment: BSK_hDFCGF_PAI1: BioMAP Diversity Plus: hDFCGF Assay for Plasminogen activator inhibitor-1 (PAI1) Biomarker Activity (AID 2283066); conditions: primary human foreskin fibroblasts; actives raise or lower the signal
In short: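 PAI-1 levels, determined by ELISA, served as the endpoint in human foreskin fibroblast cultures exposed to compound for 24 h, with DMSO as baseline.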

[16] = read-out: Intercellular Adhesion Molecule 1 (ICAM1), ICAM1 (gene 3383); experiment: BSK_KF3CT_ICAM1: BioMAP Diversity Plus: KF3CT Assay for Intercellular Adhesion Molecule 1 (ICAM1) Biomarker Activity (AID 2283067); conditions: primary human keratinocytes with fibroblasts; actives raise or lower the signal
In short: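 ELISA readout of ICAM-1; KF3CT human skin co-culture (keratinocytes + foreskin fibroblasts), 24 h post-dose; gain/loss fit vs DMSO baseline.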

[17] = read-out: Interferon-gamma inducible Protein 10 (IP10), CXCL10 (gene 3627); experiment: BSK_KF3CT_IP10: BioMAP Diversity Plus: KF3CT Assay for Interferon-gamma inducible Protein 10 (IP10) Biomarker Activity (AID 2283068); conditions: primary human keratinocytes with fibroblasts; actives raise or lower the signal
In short: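 ELISA read-out of IP-10 after 24 h chemical dosing of human skin primary co-culture (keratinocytes, foreskin fibroblasts). Gain or loss of signal relative to DMSO, bidirectional curve fit.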

[18] = BSK_KF3CT_SRB: Viability Assessment in the BioMAP Diversity Plus: KF3CT Assay (AID 2283069); conditions: primary human keratinocytes with fibroblasts;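 note: total protein by sulforhodamine B staining as a cytotoxicity measure; read 24 h after compound addition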
In short: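 Human primary keratinocyte plus foreskin fibroblast co-culture exposed to chemicals for 24 h. Total protein measured by 0.1% sulforhodamine B staining after 10% TCA fixation, read at 560 nm; bidirectional fitting versus DMSO baseline.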

[19] = read-out: Interleukin-8 (IL8), CXCL8 (gene 3576); experiment: BSK_hDFCGF_IL8: BioMAP Diversity Plus: hDFCGF Assay for Interleukin-8 (IL8) Biomarker Activity (AID 2283058); conditions: primary human foreskin fibroblasts; actives raise or lower the signal
In short: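 ELISA read-out of IL-8 from primary human foreskin fibroblast cultures taken 24 h after dosing; values are bidirectional fits relative to DMSO vehicle.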

[20] = read-out: Vascular cell adhesion molecule 1 (VCAM1), VCAM1 (gene 7412); experiment: BSK_hDFCGF_VCAM1: BioMAP Diversity Plus: hDFCGF Assay for Vascular cell adhesion molecule 1 (VCAM1) Biomarker Activity (AID 2283065); conditions: primary human foreskin fibroblasts; actives raise or lower the signal
In short: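 ELISA read-out of VCAM-1 on human skin fibroblasts, 24 h post-dose; gain or loss of signal fitted bidirectionally against DMSO baseline.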

Measured: AC50

O=C(O)C(F)(F)C(F)(F)C(F)(F)C(F)(F)C(F)(F)C(F)(F)C(F)(F)C(F)(F)Cl
active: [4] 39.2 µM and 41.9 µM | [7] 8.33 µM | [8] 7.33 µM and 55.2 µM | [9] 43.1 µM and 45.7 µM | [10] 30 µM and 46.9 µM | [11] 47.7 µM and 49.2 µM | [12] 30 µM | [13] 21.4 µM and 34.1 µM | [14] 1.31 µM and 12.3 µM | [15] 47.7 µM and 46.5 µM | [16] 32 µM and 25.1 µM | [17] 45 µM and 45.9 µM | [18] 41.7 µM and 49.7 µM
inactive: [1] | [2] | [3] | [5] | [6] | [7] | [12]

CC(C)(C)C(=O)CC(=O)C(F)(F)C(F)(F)C(F)(F)F
not listed: [9]
inactive: all other assays above

FC(F)(F)C(F)(F)CNCC(F)(F)C(F)(F)F
active: [8] 7.57 µM
inactive: [1] | [2] | [3] | [4] | [5] | [6] | [7] | [8] | [19] | [10] | [11] | [12] | [13] | [14] | [15] | [16] | [17] | [18]

C=CC(F)(F)C(F)(F)C(F)(F)C(F)(F)C(F)(F)C(F)(F)C(F)(F)C(F)(F)C=C
inactive: [1] | [2] | [3] | [4] | [5] | [6] | [7] | [8] | [19] | [9] | [10] | [11] | [12] | [13] | [14] | [20] | [15] | [16] | [17] | [18]
active: [11] 3.33 µM

O=C(O)C(F)(OC(F)(F)C(F)(OC(F)(F)C(F)(F)C(F)(F)F)C(F)(F)F)C(F)(F)F (stereo unspecified)
inactive: all assays above

C=C(C)C(=O)OCC(F)(F)C(F)(F)C(F)(F)C(F)(F)C(F)(F)C(F)(F)C(F)(F)F
active: [11] 1.4 µM
inactive: [1] | [2] | [3] | [4] | [5] | [6] | [7] | [8] | [19] | [10] | [11] | [12] | [13] | [14] | [15] | [16] | [17] | [18]

C#C[C@]1(O)CC[C@H]2[C@@H]3CCc4cc(OC)ccc4[C@H]3CC[C@@]21C
active: [3] 0.016 µM | [7] 0.00348 µM | [8] 0.016 µM | [9] 4.67 µM | [15] 16 nM
not listed: [20]
inactive: all other assays above

FC(F)(F)C(F)(F)C(F)(F)C(F)(F)C(F)(F)C(F)(F)C(F)(F)I
not listed: [9]
inactive: all other assays above

CCc1c(Br)c(Br)c(Br)c(Br)c1Br
active: [3] 4.48 µM
inactive: all other assays above
